From article PMC11574364

Assays:
Assay in all cases: protein domain microarray probed with biotinylated miRNA; Domain array: 20 mM Tris-HCl pH 7.4, 200 mM KCl, 0.2 mM EDTA, 0.05% NP40, 2 ug/ul heparin, overnight 4 C. ORF array: PBS pH 7.0 with RNase inhibitor, 100 ng RNA; high values mean tight binding
Conditions in all cases: ssRNA
YTHDF1 = molecular target: T1, YTHDF1 (Homo sapiens, UniProt Q9BYJ9)
T1 sequence: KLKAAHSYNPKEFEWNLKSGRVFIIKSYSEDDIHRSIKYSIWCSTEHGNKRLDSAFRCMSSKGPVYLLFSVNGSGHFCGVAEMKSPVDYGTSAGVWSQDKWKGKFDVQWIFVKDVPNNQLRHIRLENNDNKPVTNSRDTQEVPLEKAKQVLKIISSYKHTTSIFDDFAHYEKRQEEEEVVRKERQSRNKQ

RBM27 = molecular target: T2, RBM27 (Homo sapiens, UniProt Q9P2N5)
T2 sequence: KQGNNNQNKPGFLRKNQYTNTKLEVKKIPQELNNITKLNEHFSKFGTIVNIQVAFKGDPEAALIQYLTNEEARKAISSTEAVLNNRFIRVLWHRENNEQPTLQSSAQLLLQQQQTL

STAU2(3) = molecular target: T3, STAU2(3) (Homo sapiens, UniProt Q9NUL3)
T3 chain: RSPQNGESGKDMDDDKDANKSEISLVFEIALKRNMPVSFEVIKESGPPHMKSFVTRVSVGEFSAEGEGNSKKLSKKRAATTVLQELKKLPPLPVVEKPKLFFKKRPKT

RKHD3(1-2) = molecular target: T4, RKHD3(1-2) (Homo sapiens, UniProt Q6ZN04)
T4 sequence: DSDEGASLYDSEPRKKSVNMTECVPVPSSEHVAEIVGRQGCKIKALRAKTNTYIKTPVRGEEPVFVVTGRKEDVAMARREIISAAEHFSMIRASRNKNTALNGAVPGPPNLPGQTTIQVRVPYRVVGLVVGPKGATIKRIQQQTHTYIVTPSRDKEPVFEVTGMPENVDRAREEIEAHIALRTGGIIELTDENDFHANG

RBM19(2-4) = molecular target: T5, RBM19(2-4) (Homo sapiens, UniProt Q9Y4C8)
T5 sequence: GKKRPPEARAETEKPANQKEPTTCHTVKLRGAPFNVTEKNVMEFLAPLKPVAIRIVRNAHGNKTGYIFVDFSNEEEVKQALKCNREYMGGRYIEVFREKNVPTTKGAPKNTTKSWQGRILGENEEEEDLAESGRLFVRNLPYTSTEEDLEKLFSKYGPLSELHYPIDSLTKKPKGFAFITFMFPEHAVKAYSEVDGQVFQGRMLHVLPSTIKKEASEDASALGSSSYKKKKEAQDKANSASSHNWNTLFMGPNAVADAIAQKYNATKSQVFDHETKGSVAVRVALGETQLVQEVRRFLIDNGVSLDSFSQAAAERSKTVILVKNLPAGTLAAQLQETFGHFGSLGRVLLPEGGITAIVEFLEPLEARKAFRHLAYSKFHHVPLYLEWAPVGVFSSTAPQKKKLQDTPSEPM

RBM26(2) = molecular target: T6, RBM26(2) (Homo sapiens, UniProt Q5T8P6)
T6 sequence: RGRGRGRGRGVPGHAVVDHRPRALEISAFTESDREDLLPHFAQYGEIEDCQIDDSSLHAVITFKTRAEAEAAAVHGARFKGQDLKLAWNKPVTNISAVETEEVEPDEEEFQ

RBM14 = molecular target: T7, RBM14 (Homo sapiens, UniProt Q96PK6)
T7 sequence: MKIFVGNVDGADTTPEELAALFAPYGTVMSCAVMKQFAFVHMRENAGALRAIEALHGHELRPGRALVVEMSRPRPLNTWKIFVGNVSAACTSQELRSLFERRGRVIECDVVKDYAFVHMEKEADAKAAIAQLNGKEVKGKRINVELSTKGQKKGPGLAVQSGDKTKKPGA

RALYL = RALYL (Homo sapiens, UniProt Q86SE5)
RALYL, sequence (Q86SE5 1-115): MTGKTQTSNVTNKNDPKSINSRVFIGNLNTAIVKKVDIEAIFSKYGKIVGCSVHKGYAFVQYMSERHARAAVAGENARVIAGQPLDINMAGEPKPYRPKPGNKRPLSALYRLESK

PIG38 = molecular target: T8, PIG38 (Homo sapiens, UniProt Q8TC92)
T8 sequence: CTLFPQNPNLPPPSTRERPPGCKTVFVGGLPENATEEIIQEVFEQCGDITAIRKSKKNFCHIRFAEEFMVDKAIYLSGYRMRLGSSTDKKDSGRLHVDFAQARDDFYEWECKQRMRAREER

KRR1 = KRR1 (Homo sapiens, UniProt Q13601)
KRR1, sequence (Q13601 36-250): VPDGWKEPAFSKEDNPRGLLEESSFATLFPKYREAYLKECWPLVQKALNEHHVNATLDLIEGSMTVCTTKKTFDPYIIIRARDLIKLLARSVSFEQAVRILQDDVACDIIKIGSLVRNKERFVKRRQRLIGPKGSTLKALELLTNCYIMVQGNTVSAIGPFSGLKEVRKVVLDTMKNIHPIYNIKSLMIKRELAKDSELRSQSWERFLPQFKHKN

NOVA2(3) = molecular target: T9, NOVA2(3) (Homo sapiens, UniProt Q9UNW9)
T9 sequence: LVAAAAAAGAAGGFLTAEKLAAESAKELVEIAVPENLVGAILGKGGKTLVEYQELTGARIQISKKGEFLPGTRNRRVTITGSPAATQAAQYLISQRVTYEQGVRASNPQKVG

RNPC3(2) = molecular target: T10, RNPC3(2) (Homo sapiens, UniProt Q96LT9)
T10 sequence: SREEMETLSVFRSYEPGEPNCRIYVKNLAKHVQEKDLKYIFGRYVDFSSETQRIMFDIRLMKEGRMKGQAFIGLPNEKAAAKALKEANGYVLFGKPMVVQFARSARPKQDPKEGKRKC

RBMXL1 = RBMXL1 (Homo sapiens, UniProt Q96E39)
RBMXL1, sequence (Q96E39 1-110): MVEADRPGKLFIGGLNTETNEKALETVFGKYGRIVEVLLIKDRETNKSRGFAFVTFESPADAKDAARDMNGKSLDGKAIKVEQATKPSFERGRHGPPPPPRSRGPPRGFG

RBM38 = molecular target: T11, RBM38 (Homo sapiens, UniProt Q9H0Z9)
T11 sequence: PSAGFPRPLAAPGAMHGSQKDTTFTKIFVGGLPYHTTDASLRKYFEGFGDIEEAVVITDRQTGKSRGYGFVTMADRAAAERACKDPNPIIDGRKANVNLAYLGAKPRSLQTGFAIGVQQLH

IGF2BP2(3-4) = IGF2BP2(3-4) (Homo sapiens, UniProt Q9Y6M1)
IGF2BP2(3-4), sequence (Q9Y6M1 410-599): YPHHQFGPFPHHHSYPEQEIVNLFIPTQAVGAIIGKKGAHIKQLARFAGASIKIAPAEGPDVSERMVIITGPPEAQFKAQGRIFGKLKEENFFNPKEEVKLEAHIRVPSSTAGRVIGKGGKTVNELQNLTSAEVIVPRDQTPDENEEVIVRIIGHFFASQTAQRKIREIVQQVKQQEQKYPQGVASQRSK

STAU1(2) = STAU1(2) (Homo sapiens, UniProt O95793)
STAU1(2), sequence (O95793 164-271): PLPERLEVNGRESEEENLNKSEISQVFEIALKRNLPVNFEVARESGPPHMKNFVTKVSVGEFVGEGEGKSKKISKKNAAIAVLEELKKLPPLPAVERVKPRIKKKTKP

SETD1A = SETD1A (Homo sapiens, UniProt O15047)
SETD1A, sequence (O15047 60-200): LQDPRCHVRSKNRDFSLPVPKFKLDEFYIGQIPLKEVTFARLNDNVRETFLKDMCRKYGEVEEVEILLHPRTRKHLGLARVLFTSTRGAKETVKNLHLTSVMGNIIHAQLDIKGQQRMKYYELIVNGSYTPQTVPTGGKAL

IGF2BP1(3-4) = IGF2BP1(3-4) (Homo sapiens, UniProt Q9NZI8)
IGF2BP1(3-4), sequence (Q9NZI8 388-577): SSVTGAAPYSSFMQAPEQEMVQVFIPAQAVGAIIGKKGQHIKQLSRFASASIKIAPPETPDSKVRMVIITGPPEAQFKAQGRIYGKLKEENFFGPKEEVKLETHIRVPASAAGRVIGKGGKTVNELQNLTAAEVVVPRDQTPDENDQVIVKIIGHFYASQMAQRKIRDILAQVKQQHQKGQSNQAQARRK

VIGILIN(6-10) = VIGILIN(6-10) (Homo sapiens, UniProt Q00341)
VIGILIN(6-10), sequence (Q00341 495-900): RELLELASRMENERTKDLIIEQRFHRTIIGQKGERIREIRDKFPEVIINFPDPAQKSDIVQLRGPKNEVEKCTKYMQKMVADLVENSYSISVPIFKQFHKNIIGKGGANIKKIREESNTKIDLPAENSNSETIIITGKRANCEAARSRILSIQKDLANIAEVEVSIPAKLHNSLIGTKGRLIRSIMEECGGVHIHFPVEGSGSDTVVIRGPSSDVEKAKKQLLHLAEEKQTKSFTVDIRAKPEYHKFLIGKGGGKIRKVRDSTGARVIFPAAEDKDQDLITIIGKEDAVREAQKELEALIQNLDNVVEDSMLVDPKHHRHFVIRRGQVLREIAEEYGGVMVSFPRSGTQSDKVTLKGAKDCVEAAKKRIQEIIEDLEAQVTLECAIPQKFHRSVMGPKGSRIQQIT

RBM18 = molecular target: T12, RBM18 (Homo sapiens, UniProt Q96H35)
T12 sequence: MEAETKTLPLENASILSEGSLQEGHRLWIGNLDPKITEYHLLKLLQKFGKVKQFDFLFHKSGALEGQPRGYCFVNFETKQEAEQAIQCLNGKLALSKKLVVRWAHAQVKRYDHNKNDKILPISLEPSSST

Sequence	binding signal (YTHDF1)	binding signal (RBM27)	binding signal (STAU2(3))	binding signal (RKHD3(1-2))	binding signal (RBM19(2-4))	binding signal (RBM26(2))	binding signal (RBM14)	binding signal (RALYL)	binding signal (PIG38)	binding signal (KRR1)	binding signal (NOVA2(3))	binding signal (RNPC3(2))	binding signal (RBMXL1)	binding signal (RBM38)	binding signal (IGF2BP2(3-4))	binding signal (STAU1(2))	binding signal (SETD1A)	binding signal (IGF2BP1(3-4))	binding signal (VIGILIN(6-10))	binding signal (RBM18)
AGAGGUAGUAGGUUGCAUAGUU	52.7 ± 4.33 fluorescence intensity	486 ± 29.4 fluorescence intensity	34.1 ± 5.01 fluorescence intensity	2320 ± 70.7 fluorescence intensity	2390 ± 546 fluorescence intensity	168 ± 6.55 fluorescence intensity	26.3 ± 7.16 fluorescence intensity	932 ± 89.3 fluorescence intensity	44.1 ± 0.488 fluorescence intensity	73.6 ± 7.55 fluorescence intensity	1853 ± 17.2 fluorescence intensity	168 ± 44.9 fluorescence intensity	1390 ± 47.7 fluorescence intensity	2315 ± 13.9 fluorescence intensity	1780 ± 95.8 fluorescence intensity	52.2 ± 5.35 fluorescence intensity	95.585 ± 0.0212 fluorescence intensity	955 ± 10.5 fluorescence intensity	91.1 ± 6.12 fluorescence intensity	316 ± 12.6 fluorescence intensity
UAGCUUAUCAGACUGAUGUUGA	–	145 ± 5.61 fluorescence intensity	–	1110 ± 41.5 fluorescence intensity	901 ± 119 fluorescence intensity	–	–	190 ± 59.9 fluorescence intensity	–	–	63.2 ± 4.35 fluorescence intensity	72.3 ± 78 fluorescence intensity	96.9 ± 4.67 fluorescence intensity	1790 ± 23.9 fluorescence intensity	59.8 ± 2.54 fluorescence intensity	–	23.2 ± 2.69 fluorescence intensity	22 ± 1.81 fluorescence intensity	–	72.6 ± 4.62 fluorescence intensity
CAGUGCAAUGAUGAAAGGGCAU	51.305 ± 0.0212 fluorescence intensity	288 ± 4.19 fluorescence intensity	37.5 ± 2.47 fluorescence intensity	1440 ± 55 fluorescence intensity	2090 ± 439 fluorescence intensity	25.8 ± 3.42 fluorescence intensity	23.1 ± 3.36 fluorescence intensity	381 ± 18.7 fluorescence intensity	31.7 ± 0.785 fluorescence intensity	74.2 ± 2.13 fluorescence intensity	508 ± 29.8 fluorescence intensity	138 ± 35.8 fluorescence intensity	1000 ± 56.8 fluorescence intensity	1690 ± 55.6 fluorescence intensity	904 ± 85.6 fluorescence intensity	23.7 ± 6.78 fluorescence intensity	64.7 ± 9.41 fluorescence intensity	436 ± 8.23 fluorescence intensity	43.4 ± 1.94 fluorescence intensity	248.1 ± 1.58 fluorescence intensity
UGAGGUAGUAGGUUGUAUGGUU	76.9 ± 5.2 fluorescence intensity	657 ± 47.5 fluorescence intensity	60.2 ± 7.26 fluorescence intensity	1740 ± 134 fluorescence intensity	1810 ± 313 fluorescence intensity	298 ± 14 fluorescence intensity	39.7 ± 3.13 fluorescence intensity	1090 ± 62.2 fluorescence intensity	53 ± 2.3 fluorescence intensity	92.2 ± 12.2 fluorescence intensity	144 ± 61.5 fluorescence intensity	130 ± 69.7 fluorescence intensity	805 ± 10.1 fluorescence intensity	1540 ± 34.6 fluorescence intensity	1720 ± 120 fluorescence intensity	78.8 ± 6.29 fluorescence intensity	99.9 ± 23.9 fluorescence intensity	1615 ± 5.45 fluorescence intensity	270 ± 12.9 fluorescence intensity	291 ± 10.4 fluorescence intensity
UGAGGUAGUAGGUUGUGUGGUU	113 ± 10.3 fluorescence intensity	985 ± 77.1 fluorescence intensity	121 ± 14.8 fluorescence intensity	1502 ± 3.98 fluorescence intensity	1520 ± 225 fluorescence intensity	248 ± 3.91 fluorescence intensity	66.3 ± 8.01 fluorescence intensity	1030 ± 103 fluorescence intensity	72.8 ± 3.97 fluorescence intensity	153 ± 3.37 fluorescence intensity	271 ± 8.31 fluorescence intensity	301 ± 43.8 fluorescence intensity	981 ± 17.4 fluorescence intensity	1950 ± 73.9 fluorescence intensity	1420 ± 38.2 fluorescence intensity	123 ± 31.3 fluorescence intensity	213 ± 11.9 fluorescence intensity	1118 ± 5.57 fluorescence intensity	498 ± 6.91 fluorescence intensity	312 ± 45.3 fluorescence intensity
UGAGGUAGUAGGUUGUAUAGUU	22.8 ± 4.72 fluorescence intensity	102 ± 16.8 fluorescence intensity	–	1250 ± 20.7 fluorescence intensity	902 ± 121 fluorescence intensity	23.4 ± 0.552 fluorescence intensity	–	319 ± 85.1 fluorescence intensity	21.4 ± 1.44 fluorescence intensity	20.5 ± 1.99 fluorescence intensity	49.4 ± 3.28 fluorescence intensity	32.3 ± 6.65 fluorescence intensity	300 ± 36.4 fluorescence intensity	631 ± 19.8 fluorescence intensity	412 ± 46 fluorescence intensity	–	36 ± 1.17 fluorescence intensity	262 ± 8.37 fluorescence intensity	26.1 ± 2.47 fluorescence intensity	110 ± 9.81 fluorescence intensity
